# PubChem BioAssay
# The source made the active and inactive calls.
# Experiments:
# [1] = small molecules captured by biotinylated probe aFSTL3 – biochemical, small-molecule microarray, fluorescence 635/667, stem cell growth factor project, primary screen (AID 1064); conditions: higher = more signal;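 also: measures binding of the biotinylated anti-FSTL3 antibody to printed compounds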
# [2] = binders from COS7 lysate, DM2A8 probe, primary screen, torsin A project, cell lysate, small-molecule microarray, fluorescence 635/667 (AID 1065); conditions: higher = more signal, COS7 lysate expressing mutant human TOR1A
# [3] = small molecules captured by biotinylated probe aFGF2 – biochemical, small-molecule microarray, fluorescence 635/667, stem cell growth factor project, primary screen (AID 1067); conditions: higher = more signal;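 also: measures binding of biotinylated aFGF2 protein to printed compounds on slides; z-score merges feature fluorescence and signal-to-noise across triplicate slides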
# [4] = small molecules captured by biotinylated probe aFGF10 – biochemical, small-molecule microarray, fluorescence 635/667, stem cell growth factor project, primary screen (AID 1071); conditions: higher = more signal;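 also: score merges 667 nm spot intensity and signal to noise from triplicate slides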
# [5] = molecular target: Neurogenic locus notch homolog protein 2 (Homo sapiens) (UniProt Q04721); assay: small molecules binding Notch2 protein – biochemical, small-molecule microarray, 635 nm fluorescence, stem cell growth factors, primary screen (AID 1073); conditions: higher = more signal
# [6] = molecular target: Pro-neuregulin-1, membrane-bound isoform (Homo sapiens) (UniProt Q02297); assay: small molecules binding neuregulin-1 protein – biochemical, small-molecule microarray, fluorescence 635/667, psychiatric disease protein project, primary screen (AID 1075); conditions: NRG1 binding, 635 nm fluorescence, higher = more signal;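 also: score combines 667 nm spot fluorescence with signal to noise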
# Pro-neuregulin-1, membrane-bound isoform (Homo sapiens), sequence (Q02297 whole entry, looked up, the tested form may be a part, canonical isoform): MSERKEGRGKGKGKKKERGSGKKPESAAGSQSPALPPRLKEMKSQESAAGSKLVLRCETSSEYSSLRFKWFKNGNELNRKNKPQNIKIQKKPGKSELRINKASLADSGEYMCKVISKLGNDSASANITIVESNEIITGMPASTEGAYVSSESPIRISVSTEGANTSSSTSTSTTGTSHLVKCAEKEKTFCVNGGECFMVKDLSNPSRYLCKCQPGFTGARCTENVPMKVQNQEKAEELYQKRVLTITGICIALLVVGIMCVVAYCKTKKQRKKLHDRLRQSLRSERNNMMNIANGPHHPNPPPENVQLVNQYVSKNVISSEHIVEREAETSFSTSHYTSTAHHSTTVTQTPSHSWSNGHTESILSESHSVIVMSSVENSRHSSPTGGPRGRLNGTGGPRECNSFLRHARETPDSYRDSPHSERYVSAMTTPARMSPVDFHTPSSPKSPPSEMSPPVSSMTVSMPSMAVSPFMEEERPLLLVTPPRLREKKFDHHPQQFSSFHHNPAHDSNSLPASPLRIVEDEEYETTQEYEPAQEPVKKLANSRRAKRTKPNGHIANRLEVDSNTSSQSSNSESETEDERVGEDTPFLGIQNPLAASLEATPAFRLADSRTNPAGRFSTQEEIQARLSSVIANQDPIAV
# [7] = system: Neuregulin-1 EGF-like domain; assay: small molecules binding NRG1 EGF domain – biochemical, small-molecule microarray, 635 nm fluorescence, primary screen (AID 1081); conditions: higher = more signal;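 also: binding of the protein to compounds printed on small-molecule microarray slides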
# [8] = FRG1 expression reporter modulators in myotubes – cell-based, C2C12 myotubes, firefly/Renilla luciferase, luminescence, FRG1 inhibition for FSHD, primary screen (AID 1084); conditions: FRG1 promoter luciferase, higher = more signal, called active from +8 up or from −8 down
# [9] = small molecules captured by biotinylated probe aFST – biochemical, small-molecule microarray, fluorescence 635/667, stem cell growth factor project, primary screen (AID 1086); conditions: higher = more signal;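 also: score merges 667 nm fluorescence with signal-to-noise of each printed compound spot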
# [10] = binders of probe aHhip on microarray, primary screen, stem cell growth factor project, biochemical, small-molecule microarray, fluorescence 635/667 (AID 1087); conditions: higher = more signal;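 also: score merges spot fluorescence at 667nm with spot signal to noise ratio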
# [11] = system: PRMT1 (protein arginine N-methyltransferase 1); assay: small molecules binding arginine methyltransferase PRMT1 – biochemical, small-molecule microarray, 635 nm fluorescence, primary screen (AID 1088); conditions: higher = more signal;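 also: binding of Prmt1 protein to compounds spotted on small-molecule microarray slides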
# [12] = growth effects on S. cerevisiae YJM789 – YJM789 clinical isolate, OD600, 24 h, basal, primary screen (AID 1089); conditions: higher = more signal, called active from +8 up or from −8 down;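 also: growth of clinical yeast isolate S. cerevisiae YJM 789 seeded 1000 cells per well; test concentration not given here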
# [13] = S. pombe growth modifiers, basal conditions – strain 972, OD600, 24 h, no modulator, primary screen (AID 1090);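 also: basal condition with compound alone and no growth modifier present; test concentration not given here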; conditions: S. pombe 972 growth, higher = more signal, called active from +8 up or from −8 down
# [14] = budding yeast growth modifiers under rapamycin – strain BY4716, OD600, 96 h, primary screen (AID 1091); also: test concentration not given here; conditions: S. cerevisiae BY4716 + rapamycin, higher = more signal, called active from +8 up or from −8 down
# [15] = molecular target: Torsin-1A-interacting protein 2 (Homo sapiens) (UniProt Q8NFQ8); assay: small molecules binding lysate-expressed LULL1 – cell lysate, human LULL1 lysate, 635/667 nm fluorescence, primary screen (AID 1092); conditions: small-molecule microarray, hLULL1 lysate binding, 635 nm fluorescence; higher = more signal;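 also: probe is lysate of COS7 cells overexpressing human LULL1; score merges per-feature 667 nm fluorescence with signal-to-noise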
# Torsin-1A-interacting protein 2 (Homo sapiens), sequence (Q8NFQ8 whole entry, looked up): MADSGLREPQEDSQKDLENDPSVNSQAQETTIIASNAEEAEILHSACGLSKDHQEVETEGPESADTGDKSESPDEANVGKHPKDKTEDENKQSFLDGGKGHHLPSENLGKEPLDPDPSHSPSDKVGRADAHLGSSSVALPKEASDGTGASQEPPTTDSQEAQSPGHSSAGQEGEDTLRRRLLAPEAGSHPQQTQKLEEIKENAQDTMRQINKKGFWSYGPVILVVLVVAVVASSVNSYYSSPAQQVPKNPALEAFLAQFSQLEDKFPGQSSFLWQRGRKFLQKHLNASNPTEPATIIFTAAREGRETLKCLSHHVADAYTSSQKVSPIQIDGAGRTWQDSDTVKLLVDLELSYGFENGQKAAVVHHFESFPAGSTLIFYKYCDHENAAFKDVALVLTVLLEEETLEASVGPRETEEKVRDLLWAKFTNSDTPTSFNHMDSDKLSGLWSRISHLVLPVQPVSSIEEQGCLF
# [16] = optical density change of DRC41 E. coli – strain DRC41, OD650, 24 h, E. coli filamentation project, primary screen (AID 1093);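 also: MC1000 strain lacking acrAB efflux and sulA so SOS filamentation is blocked; test concentration not given here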; conditions: E. coli DRC41 growth, higher = more signal, called active from +8 up or from −8 down
# [17] = probe aLefty2 binding to arrayed compounds – biochemical, biotinylated probe, 635/667 nm fluorescence, primary screen (AID 1094); conditions: small-molecule microarray, higher = more signal;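 also: score merges spot fluorescence near 667 nm with spot signal-to-noise ratio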
# [18] = system: Noggin (protein binding on small-molecule microarray); assay: small molecules binding Noggin protein – biochemical, 635/667 nm fluorescence, primary screen (AID 1095); conditions: 635 nm fluorescence, higher = more signal;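 also: score merges 667 nm feature fluorescence with signal to noise over triplicate slides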
# [19] = molecular target: Neurogenic locus notch homolog protein 3 (Homo sapiens) (UniProt Q9UM47); assay: small molecules binding NOTCH3 protein – biochemical, 635/667 nm fluorescence, primary screen (AID 1096); conditions: small-molecule microarray, 635 nm fluorescence, higher = more signal
# Neurogenic locus notch homolog protein 3 (Homo sapiens), sequence (Q9UM47 whole entry, looked up): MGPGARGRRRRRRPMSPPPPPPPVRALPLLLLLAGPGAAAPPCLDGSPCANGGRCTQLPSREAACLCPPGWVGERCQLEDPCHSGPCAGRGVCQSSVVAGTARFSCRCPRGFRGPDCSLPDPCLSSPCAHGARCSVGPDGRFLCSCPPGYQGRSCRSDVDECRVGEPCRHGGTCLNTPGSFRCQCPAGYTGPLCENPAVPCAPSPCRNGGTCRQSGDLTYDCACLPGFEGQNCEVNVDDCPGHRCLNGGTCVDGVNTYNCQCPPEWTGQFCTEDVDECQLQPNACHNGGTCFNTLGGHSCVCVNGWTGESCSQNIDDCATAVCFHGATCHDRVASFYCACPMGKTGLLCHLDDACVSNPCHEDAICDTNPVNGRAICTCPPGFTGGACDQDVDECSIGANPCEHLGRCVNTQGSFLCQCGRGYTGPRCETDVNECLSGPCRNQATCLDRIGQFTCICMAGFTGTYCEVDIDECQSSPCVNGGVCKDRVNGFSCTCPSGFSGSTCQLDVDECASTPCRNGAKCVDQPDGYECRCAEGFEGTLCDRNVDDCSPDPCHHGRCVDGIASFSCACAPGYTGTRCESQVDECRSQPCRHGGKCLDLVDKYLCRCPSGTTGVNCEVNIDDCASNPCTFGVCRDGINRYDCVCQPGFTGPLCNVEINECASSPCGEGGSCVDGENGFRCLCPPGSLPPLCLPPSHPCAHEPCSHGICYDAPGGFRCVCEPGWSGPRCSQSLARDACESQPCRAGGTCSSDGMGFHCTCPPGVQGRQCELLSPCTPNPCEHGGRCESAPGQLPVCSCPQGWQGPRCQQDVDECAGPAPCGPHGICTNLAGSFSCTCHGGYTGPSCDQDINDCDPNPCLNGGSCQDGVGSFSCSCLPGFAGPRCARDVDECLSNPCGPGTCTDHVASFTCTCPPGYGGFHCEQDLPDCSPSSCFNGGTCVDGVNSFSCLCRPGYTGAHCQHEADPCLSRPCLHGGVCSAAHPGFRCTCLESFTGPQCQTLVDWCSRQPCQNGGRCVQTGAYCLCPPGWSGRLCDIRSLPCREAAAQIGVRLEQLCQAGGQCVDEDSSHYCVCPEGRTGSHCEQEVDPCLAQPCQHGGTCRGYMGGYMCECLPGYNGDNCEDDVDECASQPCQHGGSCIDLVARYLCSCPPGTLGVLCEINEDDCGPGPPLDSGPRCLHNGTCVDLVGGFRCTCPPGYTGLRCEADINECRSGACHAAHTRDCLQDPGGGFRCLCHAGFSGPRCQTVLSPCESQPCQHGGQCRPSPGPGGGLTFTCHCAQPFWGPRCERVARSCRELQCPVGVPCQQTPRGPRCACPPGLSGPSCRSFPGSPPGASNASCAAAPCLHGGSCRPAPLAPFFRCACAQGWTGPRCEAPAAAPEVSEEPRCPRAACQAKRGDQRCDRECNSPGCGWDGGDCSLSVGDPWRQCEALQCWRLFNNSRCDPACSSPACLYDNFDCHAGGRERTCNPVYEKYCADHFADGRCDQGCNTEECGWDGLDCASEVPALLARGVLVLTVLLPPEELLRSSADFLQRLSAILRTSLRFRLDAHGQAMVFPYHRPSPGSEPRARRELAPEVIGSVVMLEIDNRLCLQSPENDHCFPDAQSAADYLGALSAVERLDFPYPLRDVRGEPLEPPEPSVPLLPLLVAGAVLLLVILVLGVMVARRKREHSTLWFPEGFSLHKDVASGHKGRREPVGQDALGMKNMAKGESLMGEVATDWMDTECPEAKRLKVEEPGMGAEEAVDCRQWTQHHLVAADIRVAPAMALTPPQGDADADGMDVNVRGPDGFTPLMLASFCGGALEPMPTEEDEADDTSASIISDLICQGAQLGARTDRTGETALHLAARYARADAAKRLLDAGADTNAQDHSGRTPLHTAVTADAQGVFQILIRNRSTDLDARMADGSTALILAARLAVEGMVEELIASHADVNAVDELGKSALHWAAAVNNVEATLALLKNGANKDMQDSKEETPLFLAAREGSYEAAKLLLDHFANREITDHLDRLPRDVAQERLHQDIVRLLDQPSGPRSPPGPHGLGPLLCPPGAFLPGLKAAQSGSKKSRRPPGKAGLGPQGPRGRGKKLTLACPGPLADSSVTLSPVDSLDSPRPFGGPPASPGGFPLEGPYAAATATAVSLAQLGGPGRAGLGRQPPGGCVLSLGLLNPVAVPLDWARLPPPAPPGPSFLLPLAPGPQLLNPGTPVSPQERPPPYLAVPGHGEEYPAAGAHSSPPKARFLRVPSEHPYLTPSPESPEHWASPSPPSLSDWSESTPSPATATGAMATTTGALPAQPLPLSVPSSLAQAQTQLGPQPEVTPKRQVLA
# [20] = probe aEGFR binding to arrayed compounds – biochemical, biotinylated probe, 635/667 nm fluorescence, primary screen (AID 1097); conditions: small-molecule microarray, higher = more signal;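 also: probe is a biotinylated anti-EGFR antibody binding compounds printed on slides; score combines fluorescence near 667 nm and signal to noise of each spot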
Compound,composite z-score [1],composite z-score [2],composite z-score [3],composite z-score [4],composite z-score [5],composite z-score [6],composite z-score [7],z-score [8],composite z-score [9],composite z-score [10],composite z-score [11],z-score [12],z-score [13],z-score [14],composite z-score [15],z-score [16],composite z-score [17],composite z-score [18],composite z-score [19],composite z-score [20]
O=C1O[C@@H](c2ccccc2)[C@@H](c2ccccc2)N2[C@@H](c3ccccc3OCCO)[C@]3(C(=O)Nc4ccc(C#CC5(O)CCCCCC5)cc43)[C@@H](C(=O)N3CCN(c4ncccn4)CC3)[C@H]12,-0.002,0.432,0.0182,0.92,-0.116,0.893,1.2,-2.4 (inactive),-0.0815,-0.137,1.55,3.08 (inactive),0.961 (inactive),7.62 (inactive),2.9,1.21 (inactive),-0.122,0.662,0.821,-0.0542
COCCCNC(=O)[C@@]1(Sc2ccc(C)cc2)CC(=O)N(Cc2ccccc2Cl)[C@@H]1c1ccc(CO)cc1,0.59,2.15,-0.119,0.429,0.307,1.14,0.938,-2.45 (inactive),0.393,-0.0645,1.54,-0.15 (inactive),-0.429 (inactive),-0.439 (inactive),2.74,-1.29 (inactive),0.0112,1.05,1.12,-0.0874
O=C(NC1CC1)[C@@H]1c2ccccc2C(=O)N(C2Cc3ccccc3C2)[C@H]1c1ccc(CO)cc1,-0.549,0.847,-0.0618,0.139,1.01,0.639,0.807,-0.838 (inactive),0.325,1.38,1.44,-0.0411 (inactive),0.682 (inactive),-0.514 (inactive),3.1,0.628 (inactive),-0.0441,0.976,0.722,-0.16
CC(C)CN1C(=O)[C@@]2(c3ccc([N+](=O)[O-])cc3)CC(=O)N(C3CCCCC3)[C@@H]2c2ccc(CO)cc21,0.206,-0.72,-0.0954,-0.991,-0.649,-0.303,-0.429,0.953 (inactive),-1.09,-0.0994,-1.13,0.0926 (inactive),0.612 (inactive),-1.78 (inactive),-0.709,0.733 (inactive),-0.113,-1.13,-0.626,-0.261
[N-]=[N+]=Nc1ccccc1[C@H]1OC(c2ccc(OCCCO)cc2)=N[C@@]1(Cc1ccccc1)C(=O)N1CCOCC1,0.875,0.992,0.184,0.698,1.57,1.84,1.22,-1.6 (inactive),1.52,0.0873,1.46,-1.44 (inactive),-1.02 (inactive),1.91 (inactive),3.23,0.551 (inactive),0.275,0.449,1.15,0.0881
COc1ccc([C@H]2C[C@H]3C(I)=C[C@@H]2C(=O)[C@]32CO2)cc1,-0.434,0.241,-0.12,0.17,0.0021,-0.645,-0.571,2.29 (inactive),0.169,-0.0237,-0.639,-1.61 (inactive),-15.3 (active),-1.79 (inactive),-0.83,1.6 (inactive),-0.161,0.387,0.816,-0.135
CCCCC(O)C1C=CC2C(=O)N(C)C(=O)C2N1N1CCCCC1 (stereo not given),0.515,0.314,0.0311,0.591,1.56,1.12,1.42,0.733 (inactive),1.3,-0.0618,0.506,0.882 (inactive),1.05 (inactive),1.97 (inactive),2.84,-1.1 (inactive),0.365,0.277,0.967,0.197
COC(=O)[C@]1(CCC(=O)OC(C)(C)C)N=C(c2ccc(OCCCO)cc2)O[C@@H]1c1ccccc1,1.11,-0.522,0.0679,-0.87,-0.668,0.791,1.14,-2.62 (inactive),-0.159,-0.233,1.14,-0.401 (inactive),-1.72 (inactive),1.97 (inactive),1.4,2.85 (inactive),0.289,-0.499,0.0628,-0.0689
C#CCOc1ccc(C[C@@H](C(=O)OC)N(CC#C)[C@@H](/C=C/C2CC2)[C@H](O)Cc2ccccc2)cc1,0.282,-1,-0.198,-0.207,-1.12,-0.294,-0.0146,-4.34 (inactive),-0.353,-0.0994,-0.828,0.591 (inactive),0.027 (inactive),1.29 (inactive),-0.361,-0.914 (inactive),-0.0561,-0.446,-0.384,-0.312
CS(=O)(=O)CCOC(=O)C1=CC(CCCO)=CC(C2CC2)N(Cc2cc3c(cc2Br)OCO3)C=C1C(=O)OCCS(C)(=O)=O (stereo not given),-0.0672,0.702,-0.0752,0.142,0.6,1.88,1.2,-0.517 (inactive),0.114,-0.0754,1.37,-0.955 (inactive),-1.87 (inactive),-1.32 (inactive),1.84,0.102 (inactive),0.0723,0.39,0.533,0.0423
CC[C@@H]1C=C(C(=O)O)[C@H](c2cccc3ccccc23)N1S(=O)(=O)c1ccc(C)cc1,-0.0805,-0.26,-0.0162,0.184,0.709,1.94,0.573,-3.41 (inactive),0.279,-0.0645,0.479,-0.118 (inactive),1.49 (inactive),-0.168 (inactive),3,-0.428 (inactive),-0.0537,0.0891,0.814,-0.0356
COc1ccccc1CN1C(=O)c2ccccc2[C@@]2(Cc3ccccc3N(CCCN(C)C)C2=O)[C@@H]1c1ccc(CO)cc1,-0.302,-0.252,-0.0396,-0.0231,0.137,-0.141,0.0968,0.0544 (inactive),-0.201,-0.0645,0.557,0.431 (inactive),-1.23 (inactive),-1.35 (inactive),0.425,0.276 (inactive),-0.247,0.395,0.0593,-0.0612
C=C(CCCC)/C(=C/C[C@@H](OC(C)=O)c1cccc(OCCO)c1)c1cnc2ccccc2c1,-0.0295,0.314,-0.0015,0.0122,0.249,0.122,0.274,-0.269 (inactive),0.219,0.235,1.29,0.0358 (inactive),-0.328 (inactive),0.142 (inactive),0.268,1.24 (inactive),-0.194,1.73,0.86,-0.0828
Cc1ccc(C2C3C(=O)CC4C(=O)N(c5ccccc5)C(=O)C4C3CN2S(=O)(=O)c2ccc(C)cc2)cc1 (stereo not given),0.469,0.204,0.292,0.59,1.57,1.25,1.32,0.0035 (inactive),1.58,0.365,1.32,0.799 (inactive),0.499 (inactive),1.45 (inactive),2.93,0.0125 (inactive),0.571,0.0835,1.12,0.786
COc1ccc(C(=O)Nc2cccc(CN3C(=O)[C@]4(O[C@H](CCn5cc(CCO)nn5)[C@@H]([Si](C)(C)c5ccc(OC)cc5)[C@@H]4C)c4ccccc43)c2)cc1,0.287,-0.161,-0.116,-0.13,0.91,0.654,1.04,-2.91 (inactive),0.372,-0.137,1.06,0.901 (inactive),-14.9 (active),1.15 (inactive),1.2,0.506 (inactive),0.143,0.367,0.556,0.0848
CC(=O)NCCCC[C@@H]1NC(=O)[C@H]2C[C@@H](C(=O)NCCCCCNC(=O)CS)[C@@H](c3ccc(O)cc3)N2C1=O,0.894,0.122,-0.0358,-0.0035,-0.886,0.0616,1.34,0.515 (inactive),-0.226,-0.175,0.524,1.16 (inactive),0.0772 (inactive),1.76 (inactive),1.69,0.358 (inactive),-0.0727,-0.309,-0.527,-0.171
O=c1cccc(-c2ccccc2Cl)o1,-0.152,-0.201,-0.0621,0.366,0.772,-0.234,0.311,1.17 (inactive),0.241,-0.0047,0.023,-0.871 (inactive),-0.463 (inactive),2.12 (inactive),0.551,-0.252 (inactive),-0.127,0.466,-0.691,-0.139
CC(C)[Si](C#CCCCC#N)(Oc1ccccc1Br)C(C)C,-0.517,0.14,-0.182,0.151,0.266,0.151,0.204,0.382 (inactive),0.155,0.316,0.987,1.13 (inactive),-1.09 (inactive),-1.96 (inactive),0.86,-0.146 (inactive),-0.203,0.506,0.653,-0.0389
CN1C(=O)C2C=CC(C(O)c3c(F)cccc3Cl)N(NC(=O)OC(C)(C)C)C2C1=O (stereo not given),0.171,0.233,0.0111,1.11,1.23,1.49,1.3,0.636 (inactive),0.888,0.0623,1.3,-0.143 (inactive),0.415 (inactive),0.635 (inactive),3.45,-0.597 (inactive),0.18,-0.388,0.686,0.0675
CN1C(=O)C2C=CC(C(O)c3ccccc3)N(N3CCCCC3)C2C1=O (stereo not given),-0.239,0.876,0.054,1.02,1.42,1.62,1.02,-1.13 (inactive),0.406,-0.0346,0.664,0.201 (inactive),0.24 (inactive),0.404 (inactive),3.52,-2.05 (inactive),0.0215,0.145,0.646,0.0713
